In PubChem BioAssay (Tox21):
Records with an inconclusive call do not appear. Entries that show only a call come without a potency. Some structures have more than one record in an assay (separate samples or runs), and their calls can disagree. Calls of active or inactive are those of the source. Unless noted, calls come from the whole dose curve; as a rule, active = well fitted curve in the direction sought with a large enough effect in the repeat runs; inconclusive = weak or mixed curves; inactive = no such curve, though single readings can be large; an effect the other way counts as inactive or inconclusive.

Assays:
[1] = qHTS assay to identify small molecule agonists of the vitamin D receptor (VDR) signaling pathway - cell viability counter screen (AID 743224); note: nearly all actives have a fitted effect of over 50% in size; note: potency is the fitted concentration of half-maximal effect
How it was run: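 In parallel with the bla FRET readout, cytotoxicity toward VDR-bla cells after 16 h compound exposure was assessed by CellTiter-Glo, with luminescence recorded after a 30 min room-temperature incubation.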

[2] = qHTS assay to identify small molecule agonists of the NFkB signaling pathway (AID 1159509; active = well fitted curve in the direction sought with a large enough effect in the signal ratio in the repeat runs, not every such curve was filed as active; the % refers to the signal ratio; note: series mostly up to about 61 µM)
How it was run: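 Beta-lactamase reporter assay run in quantitative high-throughput format on an NF-kB-responsive ME-180 line, with 5 hr compound treatment and a FRET-based blue/green fluorescence readout.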

[3] = qHTS assay to identify small molecule agonists of the NFkB signaling pathway - cell viability counter screen (AID 1159515; calls by dose curve; note: series mostly up to about 61 µM; nearly all actives have a fitted effect of over 55% in size)
How it was run: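 Plate 2,000 NFkB-bla ME-180 cells/well; incubate overnight. Add compounds, 5 hr at 37 C. Add FRET substrate, 1.5 hr RT. Add CellTiter-Glo, 30 min RT; read luminescence.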

[4] = qHTS assay to identify small molecule agonists of the endoplasmic reticulum stress response signaling pathway (AID 1159516; active = well fitted activation curve with a large enough effect in the signal ratio in the repeat runs, not every such curve was filed as active; the % refers to the signal ratio)
How it was run: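 Beta-lactamase expression from the ER stress response element in HeLa reporter cells is quantified with the LiveBLAzer B/G FRET substrate, read at 405 nm excitation after 2 hr at room temperature, following 5 hr compound treatment at 37 C.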

[5] = qHTS assay to identify small molecule agonists of the endoplasmic reticulum stress response signaling pathway - cell viability counter screen (AID 1159517; calls by dose curve; note: series mostly up to about 61 µM; nearly all actives have a fitted effect of over 50% in size)
How it was run: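 After overnight attachment, ESRE-bla HeLa cells were treated with Tox21 library compounds for 5 hr. CellTiter-Glo luminescence, read 30 min post-addition at room temperature, reported viability.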

[6] = qHTS assay to identify small molecule antagonists of the retinoid-related orphan receptor gamma (ROR-gamma) signaling pathway - cell viability counter screen (AID 1159520); note: nearly all actives have a fitted effect of over 50% in size
How it was run: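 Cytotoxicity was read from cellular ATP (CellTiter-Glo luminescence) after 16 hr at 37 C with 1 uM doxycycline induction. The inducer was added 2 hr after compound transfer to Tet-on ROR gamma CHO cells.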

[7] = target: Nuclear receptor ROR-gamma (Homo sapiens) (UniProt P51449); experiment: qHTS assay to identify small molecule antagonists of the retinoid-related orphan receptor gamma (ROR-gamma) signaling pathway (AID 1159521;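 note: CHO cells with doxycycline inducible ROR-gamma driving an RORE luciferase reporter; top concentration of the series differs between compounds; nearly all actives have a fitted effect of over 50% in size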)
How it was run: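 Inducible-expression reporter assay: doxycycline (1 uM final) switched on RORγ in CHO cells bearing a ROR response element-luciferase construct, with test compounds present from 2 h beforehand. Decreased luminescence after 16 h defined antagonist activity.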

[8] = qHTS assay to identify small molecule agonists of the AP-1 signaling pathway - cell viability counter screen (AID 1159525; calls by dose curve; note: nearly all actives have a fitted effect of over 55% in size; note: potency is the fitted concentration of half-maximal effect)
How it was run: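 Intracellular ATP by Cell Titer Glo luminescence (30 min, RT) in the same ME-180 AP-1-bla wells after the 5 h compound exposure at 37 °C. Normalised to tetra n-octyl ammonium bromide and DMSO controls.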

[9] = qHTS assay to identify small molecule agonists of the AP-1 signaling pathway (AID 1159526; calls by dose curve)
[10] = qHTS assay to identify small molecule agonists of the RXR signaling pathway - cell viability counter screen (AID 1159529); note: nearly all actives have a fitted effect of over 50% in size; note: potency is the fitted concentration of half-maximal effect
How it was run: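 Counter screen: CellTiter-Glo luminescence. Cells: RXR-alpha-UAS-bla HEK 293T. Medium: 2% charcoal-stripped FBS. Treatment: 16 h, 37 C. Reagent incubation: 30 min, RT.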

[11] = qHTS assay to identify small molecule antagonists of the retinoid acid receptor (RAR) signaling pathway - cell viability counter screen (AID 1159551); note: nearly all actives have a fitted effect of over 35% in size
How it was run: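 Viability of C3RL4 cells is quantified from ATP by luminescence after 6 h treatment at 37 C with compounds and 1 uM retinol.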

[12] = qHTS assay to identify small molecule agonists of the retinoic acid receptor (RAR) signaling pathway (AID 1159553)
How it was run: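 Compounds dissolved in DMSO were pinned onto C3RL4 cells seeded the previous day, and plates were held 6 hr at 37 C. RARE-driven luciferase output was then read by luminescence.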

[13] = qHTS assay to identify small molecule antagonists of the retinoic acid receptor (RAR) signaling pathway (AID 1159552; note: nearly all actives have a fitted effect of over 50% in size)
How it was run: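 Antagonism of retinol-induced RARE reporter activity was measured in C3RL4 cells. Exposure to compounds and 1 uM final retinol lasted 6 hr at 37 C, with luminescence as endpoint.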

[14] = qHTS assay to identify small molecule antagonists of the estrogen related receptor (ERR) signaling pathway - cell viability counter screen (AID 1224818);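 note: series mostly up to about 46 µM; viability measured after 17.5 h of compound exposure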
How it was run: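 Cytotoxicity check run alongside the ERR antagonist screen: cells exposed to test compounds 17.5 h at 37 C, viability taken as CellTiter-Fluor fluorescence intensity.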

[15] = qHTS assay to identify small molecule antagonists of the estrogen related receptor (ERR) signaling pathway (AID 1224819)
How it was run: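 ERR reporter cells were plated at 2,000 cells/well and left 6 h at 37 C/5% CO2 before pin-tool transfer of compounds in DMSO. After 18 h at 37 C, One-Glo was added and luminescence was read 30 min later at room temperature.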

[16] = qHTS assay to identify small molecule agonists of the estrogen related receptor (ERR) signaling pathway (AID 1224820)
How it was run: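 Following a 6 h settling period, 2,000 ERR cells per well receive DMSO-dissolved compounds by pin tool and incubate 18 h at 37 C; agonist activity is scored from One-Glo luminescence read 30 min post-addition.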

[17] = test system: estrogen-related receptor alpha (ERRalpha) with PGC-1alpha coactivator, human; experiment: qHTS assay to identify small molecule antagonists of the estrogen related receptor signaling pathway with the pleiotropic PPARgamma coactivator (PGC) (AID 1224821; calls by dose curve)
How it was run: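 Screening used NTP's PGC/ERR cells, dosed via pin tool with compound in DMSO alongside positive and negative controls. After 18 h at 37 C, One-Glo reagent sat 30 min at room temperature before luminescence detection.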

[18] = qHTS assay to identify small molecule antagonists of the estrogen related receptor signaling pathway with the pleiotropic PPARgamma coactivator (PGC) cell viability counter screen (AID 1224822;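 note: series mostly up to about 46 µM; viability read after 17.5 h compound exposure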)
How it was run: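 Viable cell signal (CellTiter-Fluor, 30 min, 37 C/5% CO2) was measured in PGC/ERR cells after a 17.5 h compound incubation.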

[19] = qHTS assay to identify small molecule antagonists of the vitamin D receptor (VDR) signaling pathway - cell viability counter screen (AID 743225); note: nearly all actives have a fitted effect of over 50% in size
How it was run: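 Same-well multiplex: following 16 h treatment of HEK 293T cells carrying a UAS-driven beta-lactamase reporter with compound and agonist (3 nM final), and a 2 h FRET substrate step, CellTiter-Glo was added and luminescence read after 30 min.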

[20] = target: Retinoic acid receptor RXR-alpha (Homo sapiens) (UniProt P19793); experiment: qHTS assay to identify small molecule agonists of the RXR signaling pathway (AID 1159527; calls by dose curve; note: nearly all actives have a fitted effect of over 35% in size)
Sequence of Retinoic acid receptor RXR-alpha (Homo sapiens) (P19793 whole entry, looked up): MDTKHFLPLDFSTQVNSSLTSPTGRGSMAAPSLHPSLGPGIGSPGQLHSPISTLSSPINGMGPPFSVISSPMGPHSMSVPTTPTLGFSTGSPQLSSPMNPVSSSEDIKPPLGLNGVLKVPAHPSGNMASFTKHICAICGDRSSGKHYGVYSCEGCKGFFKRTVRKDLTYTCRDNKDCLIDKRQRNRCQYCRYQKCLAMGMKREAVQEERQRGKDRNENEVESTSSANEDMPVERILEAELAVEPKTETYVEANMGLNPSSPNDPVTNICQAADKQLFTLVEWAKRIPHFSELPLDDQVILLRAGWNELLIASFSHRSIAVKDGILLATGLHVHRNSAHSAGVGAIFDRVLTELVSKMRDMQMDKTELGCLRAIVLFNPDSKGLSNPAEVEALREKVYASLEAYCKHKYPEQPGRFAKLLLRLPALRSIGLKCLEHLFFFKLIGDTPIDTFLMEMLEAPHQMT
How it was run: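 Compounds in DMSO were added to RXR-alpha-UAS-bla HEK 293T cells kept in 2% charcoal-stripped serum, and incubated 16 hr at 37 C with 5% CO2. Reporter signal came from a 2 hr B/G FRET substrate step.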

SMILES	Potency [1]	outcome [2]	outcome [3]	outcome [4]	outcome [5]	outcome [6]	Potency [7]	Potency [8]	outcome [9]	Potency [10]	outcome [11]	Potency [12]	Potency [13]	outcome [14]	outcome [15]	outcome [16]	outcome [17]	outcome [18]	Potency [19]	Potency [20]
CCCCCCCCS(=O)(=O)Cl	inactive	inactive	inactive	inactive	inactive	inactive	inactive	inactive	inactive	inactive	inactive	inactive	–	–	–	–	–	–	–	–
CC(C)(c1ccc(O)cc1)c1ccc(O)cc1	inactive	inactive	inactive	inactive	inactive	inactive	–	inactive	inactive	inactive	inactive	inactive	inactive	inactive	inactive	inactive	inactive	inactive	–	–
NC(=O)c1ccc(N)cc1	inactive	inactive	inactive	inactive	inactive	inactive	inactive	inactive	inactive	inactive	inactive	inactive	inactive	–	–	–	–	–	inactive	–
COC(=O)C1=C(C)NC(C)=C(C(=O)OC)C1c1ccccc1[N+](=O)[O-]	39 µM (active) and inactive	inactive	inactive	inactive	inactive	inactive	–	49 µM (active) and inactive	inactive	27.6 µM (active) and inactive	inactive	–	–	inactive	inactive	inactive	inactive	inactive	inactive	inactive
O=C(O)CCCl	inactive	inactive	inactive	inactive	inactive	inactive	inactive	inactive	inactive	inactive	inactive	inactive	inactive	–	–	–	–	–	inactive	–
N#Cc1ccc(C2CCCc3cncn32)cc1 (configuration not stated)	inactive	inactive	inactive	inactive	inactive	inactive	inactive	inactive	inactive	inactive	inactive	inactive	inactive	–	–	–	–	–	–	–
